In the library only some 1.9% were active in any assay of this set; here they are far more common.
PREPL inhibitor = PREPL enzyme inhibitors, primary screen, biochemical, fluorescence polarization | 0.68% of 320,000 active | Prolyl endopeptidase-like (Homo sapiens), Q4J6C6 | recombinant PREPL, fluorescence polarization activity-based probe | AID 2751, 2010 | inhibition, % at 5.96 µM; in the data active = inhibition above about 43%
Fam108B inh = mouse Fam108B serine hydrolase inhibitors, primary screen, counter-screen for RBBP9 inhibitor project, biochemical, fluorescence polarization | recombinant Fam108B, FP-Rh probe fluorescence polarization | inhibition, % at 9.51 µM | 0.33% of 300,000 active;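 active = inhibition above the screen mean inhibition plus 3 SD, computed separately per campaign, cut at about 18% in these data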;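 also: inhibitors lower polarization as less probe binds the enzyme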
PME-1 inh = PME-1 inhibitors via competitive probe labeling, primary screen, biochemical, fluorescence polarization, FP-Rh probe, HTS; Protein phosphatase methylesterase 1 (Homo sapiens), Q9Y570; recombinant PME-1; inhibition, % at 5.9 µM; 0.53% of 320,000 active; AID 2130, 2009;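 active = inhibition above the campaign mean of all compounds plus 3 SD, cut at about 26% in these data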;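 also: competitive labeling of PME-1 active site by serine hydrolase directed probe; inhibitors block probe labeling so polarization falls and inhibition rises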
Target sequence (Q9Y570 whole entry, looked up): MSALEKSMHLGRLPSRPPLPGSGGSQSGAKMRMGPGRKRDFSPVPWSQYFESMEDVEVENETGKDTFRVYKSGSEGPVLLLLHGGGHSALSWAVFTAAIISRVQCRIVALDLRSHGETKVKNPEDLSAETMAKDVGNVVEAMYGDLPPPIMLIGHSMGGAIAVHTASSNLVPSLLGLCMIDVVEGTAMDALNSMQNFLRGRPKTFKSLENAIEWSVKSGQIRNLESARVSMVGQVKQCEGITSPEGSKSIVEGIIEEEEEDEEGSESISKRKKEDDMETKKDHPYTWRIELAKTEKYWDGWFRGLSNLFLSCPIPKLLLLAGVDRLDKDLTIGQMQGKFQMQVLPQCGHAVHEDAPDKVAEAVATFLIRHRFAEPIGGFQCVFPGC
GSTO1 inh = inhibitors of recombinant GSTO1, primary screen, counter-screen for RBBP9 inhibitor project, biochemical, fluorescence polarization; inhibition, % at 5.96 µM; AID 1974, 2009; activity-based probe fluorescence polarization; 1.1% of 300,000 active;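 active = inhibition above the campaign mean inhibition plus 3 SD, cut at about 35% in these data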
LYPLA1 counter = LYPLA1 inhibitors, primary screen, counter-screen for PME1 inhibitor project, biochemical, fluorescence polarization, FP-Rh probe ABPP; recombinant LYPLA1; inhibition, % at 5.9 µM; 0.16% of 320,000 active; Acyl-protein thioesterase 1 (Homo sapiens), O75608;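 active = inhibition above the mean of all tested compounds plus 3 SD, set per campaign, cut at about 14% in these data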;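 also: inhibitors block serine hydrolase probe labeling of LYPLA1 so polarization falls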
LYPLA2 counter = LYPLA2 inhibitors, primary screen, counter-screen for PME1 inhibitor project, biochemical, fluorescence polarization, FP-Rh probe ABPP. Acyl-protein thioesterase 2 (Homo sapiens), O95372. recombinant LYPLA2. inhibition, % at 5.9 µM. 0.38% of 320,000 active;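 active = inhibition above the screen-wide mean plus 3 SD, limit set per campaign, cut at about 26% in these data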
LYPLA2 confirm = LYPLA2 inhibitors, retest, confirmation, counter-screen for PME1 inhibitor project, biochemical, fluorescence polarization, FP-Rh probe ABPP. shares compounds with LYPLA2 counter. recombinant LYPLA2. inhibition, % at 5.9 µM. 72% of 1,100 active;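 active = mean inhibition across replicates above the hit cutoff set in the primary screen, cut at about 26% in these data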;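 also: blocked labeling of the enzyme by serine hydrolase FP-Rh probe lowers polarization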
LYPLA2 ABPP = LYPLA2 inhibitors in proteome, late-stage follow-up, gel-based competitive ABPP, fluorescence, assay provider; 30% of 150 active; AID 652029, 2013; shares compounds with LYPLA2 counter; rhLYPLA2 in mouse brain proteome, gel ABPP FP-Rh; inhibition, % at 20 µM;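 active = inhibition of LYPLA2 enzyme probe labeling above about 50%, limit read from the data; inactive = inhibition below that limit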;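 also: loss of FP-Rh probe labeling of the LYPLA2 gel band measured as band density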
Of the large screens only hits and unclear results are named; the others gave an inactive call (follow-up assays come after a bar, where shown).

CCN1C(=O)S/C(=C/c2ccc(Oc3ccc([N+](=O)[O-])cn3)c(OC)c2)C1=O	LYPLA2 counter 32 | LYPLA2 confirm 41
O=C(c1cc([N+](=O)[O-])ccc1N1CCOCC1)N1CCN(S(=O)(=O)c2cc(Cl)ccc2Cl)CC1	none
O=C(c1cccc(Br)c1)N1CCN(c2cnn(-c3ccccc3)c(=O)c2Cl)CC1	LYPLA2 counter 28 | LYPLA2 confirm inactive
O=C(CCCC(=O)N1CCN(c2ccc([N+](=O)[O-])cc2)CC1)c1ccccc1	LYPLA2 counter 34 | LYPLA2 confirm 33
CC(C)n1c(O)c(N=NC(=O)CNC(=O)Cc2ccc(Cl)cc2)c2ccccc21	none
CC1Oc2ccccc2N(CC(=O)N2CCCC2)C1=O (stereo not given)	none
CC(C)C(NS(=O)(=O)c1ccc2c(c1)C(C)(C)C(=O)N2C)C(=O)NCc1ccc(F)cc1 (stereo not given)	none
CCC(=O)Nc1cccc(-c2cnc3ccccc3n2)c1	none
Cc1ccccc1SCC(=O)N1CCN(c2ccc(C(F)(F)F)cn2)CC1	LYPLA2 counter 27.6 | LYPLA2 confirm 36.3
CC(=O)c1cc(C#N)c(SCc2ccccc2C#N)nc1C	LYPLA2 counter 45.7 | LYPLA2 confirm 46.3
Cc1cccc(OCc2nnc(-c3ccc(F)cc3)o2)c1	none (no result: Fam108B inh, GSTO1 inh)
COc1ccccc1C1CC(c2ccc(Cl)cc2Cl)Nc2nc(N)nn21 (stereo not given)	LYPLA2 counter 43 | LYPLA2 confirm 34
COc1ccc(/C=C2\SC(=O)N(CC(=O)Nc3ccc(F)cc3)C2=O)cc1O	LYPLA2 counter 49 | LYPLA2 confirm 54 | LYPLA2 ABPP 50
O=C(c1ccc(CNS(=O)(=O)c2cccc(Cl)c2)cc1)N1CCCCC1	none
CC(C)(C)NC(=S)Nc1ccc(Br)cc1	none
Cc1cccc(N2C(=O)CC(N3CCN(c4cccc(C(F)(F)F)c4)CC3)C2=O)c1 (stereo not given)	LYPLA2 counter 45.6 | LYPLA2 confirm 39.7
COc1ccccc1-n1cc(C(=O)NCC(=O)N2CCN(c3ccccc3)CC2)c2ccccc2c1=O	LYPLA2 counter 36.6 | LYPLA2 confirm 26.8
COc1ccc(CCNC(=O)CCOc2ccc(C)cc2)cc1OC	none
COc1ccc(C(=O)COc2ncnc3cc(Cl)ccc23)cc1	LYPLA2 counter 27.3 | LYPLA2 confirm 31.3
COc1ccc(/C=N/Nc2cc(C)nc3ccccc23)cc1	none
Cc1ccc(N=C2NC(=O)CC(C(=O)Nc3ccc4c(c3)OCO4)S2)cc1 (stereo not given)	LYPLA2 counter 28.0 | LYPLA2 confirm inactive
CCN(C(=O)CSc1nnnn1-c1ccccc1)c1c(N)n(Cc2ccccc2)c(=O)[nH]c1=O	none
Cc1ccc(C(=O)N2CCCC(N3CCN(c4cccc(C(F)(F)F)c4)CC3)C2)s1 (stereo not given)	LYPLA2 counter 42.2 | LYPLA2 confirm 38.9
Cc1ccc(OCC(O)CNC(C)c2ccccc2)cc1C (stereo not given)	none
COc1cc(/C=C2\SC(=O)N(CC(=O)Nc3ccccc3F)C2=O)cc(Cl)c1O	LYPLA2 counter 51 | LYPLA2 confirm 61
Cc1ncc([N+](=O)[O-])n1CC(=O)Nc1ccc(F)c(Cl)c1	LYPLA2 counter 34.3 | LYPLA2 confirm 61.4 | LYPLA2 ABPP inactive
Cc1cc(C)n(Cc2ccc(C(=O)N/N=C/c3ccc(-c4ccc([N+](=O)[O-])cc4)o3)o2)n1	GSTO1 inh 36, LYPLA2 counter 28 | LYPLA2 confirm 27

Source: PubChem BioAssay (The Scripps Research Institute Molecular Screening Center)
